Inconclusive results are not listed. Values without a mark were called inactive. Activity calls are given as the source filed them. The call rests on the fitted dose curve; in most records, active means well fitted cell-killing curve with a large enough effect in the repeat runs; inconclusive means weak or mixed curves; inactive means no such curve, though single readings can be large or run the other way.
assay: qHTS assay to identify small molecule antagonists of the androgen receptor (AR) signaling pathway - cell viability counter screen (AID 743033; further: nearly all actives have a fitted effect of over 45% in size); conditions: AR-bla HEK293 viability, CellTiter-Glo luminescence, 16 h; series mostly up to 58.5 µM; activity change, negative = cytotoxicity: at the top concentration
Excerpt: National Center for Advancing Translational Sciences [NCATS]
NIH Chemical Genomics Center [NCGC]
U.S. Environmental Protection Agency [EPA]
National Institutes of Environmental Health Sciences [NIEHS]
National Toxicology Program [NTP]
U.S. Food and Drug Administration [FDA]
Androgen receptor (AR), a nuclear hormone receptor, plays a critical role in AR-dependent prostate cancer and other androgen related diseases. Endocrine disrupting chemicals (EDCs) and their interactions with steroid hormone receptors like AR may cause disruption of normal endocrine function as well as interfere with metabolic homeostasis, reproduction, developmental and behavioral functions. To identify the compounds that inhibit AR signaling, GeneBLAzer AR-UAS-bla-GripTite cell line (Invitrogen, Carlsbad, CA, USA) containing a beta-lactamase reporter gene under control of an Upstream Activator Sequence (UAS) stably integrated into HEK293 cells was used to screen the Tox21 10K compound library. The cytotoxicity of the Tox21 compound library against the AR-bla cell line was tested in parallel by measuring the cell viability using CellTiter-Glo assay in the same wells.
Tox21 Assay Protocol Summary:
AR-bla cells were dispensed at 2,000 cells/5 uL of assay medium per well into black wall/clear-bottom 1536-well plates using a Multidrop Combi (ThermoFisher Scientific, Waltham, MA) dispenser. After the assay plates were incubated at a 37C and 5% CO2 for 4 hr, 23 nL of compounds dissolved in DMSO, positive controls or DMSO only was transferred to the assay plate by a Pintool station (Kalypsys, San Diego, CA), followed by addition of 1 uL of agonist (R1881) in culture medium using a Bioraptr Flying Reagent Dispenser (FRD) workstation (Beckman Coulter, Indianapolis, IN, USA). The plates were incubated at a 37C and 5% CO2 for 16 h. After 1 uL of LiveBLAzerTM B/G FRET substrate was added using a Bioraptr FRD, the plates were incubated at room temperature for 2 h and fluorescence intensity was measured by an Envision plate reader (PerkinElmer, Shelton, CT). For cell viability readout that measures cytotoxicity, 4 ul/well of CellTiter-Glo reagent was added into the assay plates using a Bioraptr FRD. After 30 min incubation at room temperature, the luminescence intensity in the plates was measured using a ViewLux (PerkinElmer) plate reader.
On the % scale 0 is the no-effect control and ±100 the full control effect.

Row | SMILES | activity change, negative = cytotoxicity | Potency
1 | COc1ccc(-n2nc(C(F)F)cc2-c2ccc(S(C)=O)cc2)cc1 (stereo not given) | -15.1% | 
2 | Cc1c[nH]c2ccccc12 | 9.18% | 
3 | CC1CCC(C(C)CS)CC1S (stereo not given) | 3.86% | 
4 | NC(=O)CCCCC(N)=O | 1.02% [at 78.9 µM] | 
5 | CNCc1ccc(NC(=O)c2c[nH]c3c2C(=O)CCC3)cc1 | 0.329% | 
6 | C=Cc1ccc(OC(C)=O)cc1 | 4.59% | 
7 | CCCCCc1ccco1 | -13% | 
8 | O=C(O)CNC(=O)c1ccccc1I | 1.18% | 
9 | Cc1ccc(N(CCO)CCO)cc1 | 0.912% | 
10 | CCCCCCCCCCCCCOC(=O)CCSCCC(=O)OCCCCCCCCCCCCC | 4.02% [at 27 µM] | 
11 | CC(CCc1ccc(O)cc1)NCCc1ccc(O)c(O)c1 (stereo not given) | -23.1% | 
12 | COc1ccc(C(=O)NCc2ccc(OCCN(C)C)cc2)cc1OC | 8.15% | 
13 | CC[C@H]1OC(=O)[C@H](C)[C@@H](O[C@H]2C[C@@](C)(OC)[C@@H](O)[C@H](C)O2)[C@H](C)[C@@H](O[C@@H]2O[C@H](C)C[C@H](N(C)C)[C@H]2O)[C@](C)(O)C[C@@H](C)/C(=N\OCOCCOC)[C@H](C)[C@@H](O)[C@]1(C)O |  | inactive
14 | O=C(O)c1cccc(C[C@@H]2COc3ccc(OCc4nc5cc(F)ccc5s4)cc3[C@@H]2O)c1 | 3.27% | 
15 | O=C1OC(=O)c2c(Br)c(Br)c(Br)c(Br)c21 | -6.29% | 
16 | CCNc1nc(N)nc(Cl)n1 | 1.44% | 
17 | Nc1ccc(S(=O)(=O)NCc2ccccc2)cc1 | -3.69% | 
18 | CC(CN(CCN(CC(C)OCCO)CC(C)OCCO)CC(C)OCCO)OCCO (stereo not given) | 0.12% [at 78.9 µM] | 
19 | CC(C)OC(=O)c1ccccc1C(=O)OC(C)C | 1.94% | 
20 | CCSC(=O)N(CC)CC | -0.455% | 

Row | SMILES | activity change, negative = cytotoxicity | Potency
21 | Cc1cc([N+](=O)[O-])ccc1N | 3.59% | 
22 | Nc1ccc(NC(=O)c2ccc(N)cc2)cc1 | -12.5% | 
23 | CC(=O)c1ccc[nH]1 | -0.255% | 
24 | CC(C)(C)C(O)/C=C/c1ccc2c(c1)OCO2 (stereo not given) | 8.08% | 
25 | O=c1[nH]c2cc(C(F)(F)F)c(N3CCOCC3)cc2n(CP(=O)(O)O)c1=O | 10.7% | 
26 | Cc1ccc2c(c1[N+](=O)[O-])C(=O)c1ccccc1C2=O | -2.26% | 
27 | CCCCCCOC(=O)CCCCC | -0.327% | 
28 | C=C(C)C(=O)OCCC(F)(F)C(F)(F)C(F)(F)C(F)(F)C(F)(F)C(F)(F)F | -0.371% | 
29 | CC(C)(O)CCc1ccccc1 | 11.1% | 
30 | O=C(O)c1ccc(O)cc1O | -0.931% [at 78.9 µM] | 
31 | COc1cc(OC)c2ccc(=O)oc2c1 | 1.53% | 
32 | CCN(CC)c1cccc(O)c1 | 0.96% [at 78.9 µM] | 
33 | CC(=O)C(=O)CC(C)C | 3.15% | 
34 | CCCCCCCC/C=C\CCCCCCCC(=O)OCCO | -10.8% [at 78.9 µM] | 
35 | ClC1=C(Cl)C1(Cl)Cl | 0.117% [at 78.9 µM] | 
36 | N[C@@H](Cc1cc(I)c(O)c(I)c1)C(=O)O | -0.0323% | 
37 | CC(=O)OCC1=C(C(=O)O)N2C(=O)[C@@H](NC(=O)CSc3ccncc3)[C@H]2SC1 | 2.05% | 
38 | CC1CCc2nccnc21 (stereo not given) | 0.605% | 
39 | CS(=O)(=O)c1ccc([C@@H](C[C@H]2CCC(=O)C2)C(=O)Nc2cnccn2)cc1Cl | 2.79% | 
40 | CCC(=O)OCc1ccc(OC)cc1 | 2.25% | 
